# In the library only some 19% were active in any assay of this set; here they are far more common.
# IL-1B inflam inh = inflammasome signaling inhibition, IL-1 beta readout; activity change, % at 57.5 µM; 360,000 tested, 4.7% active; THP-1 LPS/ATP IL-1B secretion, AlphaLISA, 16 h; active compounds read low; in the data active means activity change below about -50%; inconclusive means mostly about -30% to -49%
#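 Secreted IL-1B measured by AlphaLISA bead assay after 16 h compound exposure of THP-1 cells; compounds (final up to 57.5 uM) added 1 h before LPS (250 ng/mL) and ATP (1.25 mM) stimulation; lower signal means less secretion.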
# DT40 TDP1 no CPT = qHTS for Inhibitors of human tyrosyl-DNA phosphodiesterase 1 (TDP1): qHTS in cells in absence of CPT; DT40 Tdp1-/- hTDP1 cells, no CPT, ATP luminescence, 48 h; Potency, µM (titrated, usually from 46.2 µM), for inactives: at the top dose activity change, negative = growth inhibition, most hits filed as inhibitors; 420,000 tested, 15% active; AID 686978, 2013; further: potency means the concentration at half of the fitted maximal effect; nearly all actives have a fitted effect of over 55% in size
#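 Stably hTDP1-transfected Tdp1-null chicken DT40 cells were treated with library compounds minus camptothecin and grown for at least 48 hr at 37 °C, after which cellular ATP was quantified by luminescence.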
# HT1080-NT tox = kills 2HG-producing HT-1080-NT fibrosarcoma cells. HT-1080-NT fibrosarcoma viability, CellTiter-Glo ATP luminescence, 48 h. Potency, µM (top dose mostly 46.1 µM), without a hit: top-dose activity, negative = less viability, actives largely listed as cytotoxic. 360,000 tested, 1.6% active. AID 686970;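 further: NT is the 2HG producing partner of a matched IDH1 knockdown line; potency means the concentration at half of the fitted maximal effect; 0% = DMSO-treated cells and -100% = media-only wells without cells; nearly all actives have a fitted effect of over 55% in size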
#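 Read-out is CellTiter-Glo luminescence after 10 minutes at room temperature, following 48 hours' compound treatment of HT-1080-NT cells (750 cells/well, RPMI, 5% FBS, 37 degrees C).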
# DT40 TDP1 CPT = growth inhibition of DT40 Tdp1-/-;hTDP1 cells with camptothecin (screen for TDP1 inhibitors); chicken DT40 Tdp1-/-;hTDP1 cells + 20 nM CPT, ATP luminescence, 48 h; Potency, µM (doses to about 46.2 µM), for the others: at the highest dose activity change, negative = growth inhibition, usual class: inhibitors; 420,000 tested, 12% active; AID 686979; further: potency means the concentration at half of the fitted maximal effect; nearly all actives have a fitted effect of over 55% in size
#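 Chicken DT40 Tdp1-/- cells stably complemented with human TDP1 were seeded at 400 cells/well in medium containing 20 nM camptothecin, exposed to pin-transferred compounds, and grown at 37 °C for at least 48 hr. Viability was read as ATP luminescence.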
# HT1080 IDH1KD tx = HT-1080 IDH1 knockdown cell toxicity (counter line) | HT-1080 IDH1 knockdown viability, ATP luminescence, 48 h | Potency, µM (titrated, usually from 46.1 µM), for the others: at the highest dose activity, negative = toxicity, usual class: cytotoxic | 360,000 tested, 2% active | AID 686971;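 further: potency means the concentration at half of the fitted maximal effect; 0% = DMSO wells and -100% = cell-free medium wells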
#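 After a 2 h attachment period, IDH1KD HT-1080 cells took pin-transferred compound for 48 h at 37 °C; ATP-based luminescence after 10 min room-temperature reagent incubation reported viability.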
# Numbers without * were called inactive; u = inconclusive; x = not tested or not shown; [ ] = remark or other dose. Unless noted, the call rests on the fitted dose curve; in most records, active means well fitted curve in the direction sought with a large enough effect; inconclusive means small, poorly fitted or top-dose-only effect, or another doubt; inactive means no such curve, though single readings can be large; an effect the other way counts as inactive or inconclusive. Unless noted, on the % scale 0 is the no-effect control and ±100 the full control effect.
SMILES,IL-1B inflam inh,DT40 TDP1 no CPT,HT1080-NT tox,DT40 TDP1 CPT,HT1080 IDH1KD tx
CCc1ccc(NC(=O)CSc2c(C)cnc3c2c(=O)n(C)c(=O)n3C)cc1,x,23µM*,x,23µM*,x
CC(C)Cn1[nH]c2c3c(ccc2c1=O)C(=O)c1ccccc1C3=O,-7,16µM*,u,23µM*,-17%
CCc1ccc(-c2nc(CN3CCC(C(=O)N4CCN(c5ccccc5)CC4)CC3)c(C)o2)cc1,u,16µM*,-13%,u,-16%
COc1cc(-c2cc(C)c3cccc(OC)c3n2)cc2c1OCCN(C(=O)CCn1ccc(C)n1)C2,x,23µM*,x,-16%[9.04 µM],x
NC(=S)N/N=C/c1ccc(Br)o1,-11,-15%,2%,-20%,1%
CN1c2ccc(Cl)cc2C(=O)NC1C1CC=CCC1 (stereo unspecified),25,u,-4%,-4%,-9%
O=S(=O)(Nc1ccncc1Cl)c1ccc2ccccc2c1,37,-21%,-7%,-12%,-11%
Clc1cc(Br)ccc1OCCOCCN1CCCC1,-91*,u,0%,u,-14%
CC1(C)CC[C@]2(C)CC[C@@]3(C)C(=CCC4[C@@]5(C)CCC(O)C(C)(C)C5CC[C@@]43C)C2C1 (stereo partly specified),x,6%,x,20%,x
O=S(=O)(NCCc1ccccc1)c1ccc(N2CCCCS2(=O)=O)cc1,x,23µM*,x,18µM*,x
COc1ccc(/C=N/Nc2cc(C)nc3c(C)cccc23)cc1,u,21µM*,u,u,u
COc1ccccc1CC(=O)Nc1ccc(-c2noc(COc3cccc(C)c3C)n2)cc1,-8,13µM*,1%,18µM*,-6%
Cc1ccc(C)c(NC(=O)c2ccc(S(=O)(=O)N(C)CC3CCCO3)cc2)c1 (stereo unspecified),-10,u,-4%,u,-11%
CCOC(=O)c1c(C)oc2nc(C)nc(NCCc3ccc(C)cc3)c12,x,u,x,21µM*,x
O=S(=O)(NCC1CCCO1)c1ccc(S(=O)(=O)N(Cc2ccc(F)cc2)Cc2ccco2)cc1 (stereo unspecified),0,u,-19%,u,-24%
COc1ccc2cc(C(=O)NCc3ccc4c(c3)CCN4C(=O)c3ccc(F)cc3)[nH]c2c1,x,18µM*,x,21µM*,x
COc1ccc2[nH]c(C)c(C(=O)CNc3nccs3)c2c1,x,10µM*,x,7.9µM*,x
Cn1cc(C(=O)c2cccc(Cl)c2)cc1/C=N\O,-64*,-19%,-8%,1%,3%
COc1cccc(Cn2c(=O)c(-c3cccc(C#N)c3)nc3cnc(Nc4ccccc4)nc32)c1,x,0%,x,1%,x
CC(SC#N)C(=O)C12CC3CC(CC(C3)C1)C2 (stereo unspecified),-96*,4.6µM*,u,7.3µM*,16µM*
CC1(C)CC2(C)OC(=N)C1(C#N)C2(C#N)C#N (stereo unspecified),-101*,15µM*,u,u,u
COc1ccc(C(=O)NCC(=O)N2CCC(Cc3ccccc3)CC2)cc1OC,-11,u,2%,u,4%
